Abeta yeast res: restores growth of yeast expressing A-beta42 peptide; yeast expressing A-beta42, growth rescue, OD600, 48 h; response scale: 0% DMSO, 100% iron-clioquinol control; 410,000 tested, 0.063% active; Potency, µM (top dose mostly 46.1 µM), actives largely listed as activators; also: nearly all actives have a fitted effect of over 55% in size
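Yeast growth medium received pinned compounds, then yeast cells expressing toxic A-beta were added; plates incubated at 30 C for 48 hr. Growth read as absorbance at 600 nm, normalized to DMSO and equimolar FeCl3 plus clioquinol controls.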
FUS yeast rescue: rescues growth of FUS-expressing yeast; S. cerevisiae FUS-expressing, growth rescue, OD600, 24 h; Potency, µM (top dose mostly 76.6 µM), hits mostly activators; 390,000 tested, 0.24% active;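 also: plate controls were DMSO vehicle for no effect and reference control for full effect; nearly all actives have a fitted effect of over 55% in size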
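S. cerevisiae expressing FUS from galactose induction served as the toxicity model. Growth after 24hr at 30C, read as absorbance at 600 nm, indicates suppression of toxicity; compounds dosed at several concentrations.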
TDP-43 yeast inh: rescues yeast growth from TDP-43 toxicity | TDP-43 expressing yeast growth rescue, BacTiter-Glo, 24 h | Potency, µM (doses to about 46.1 µM), inactives show top-dose growth rescue (activation), hits mostly activators | 410,000 tested, 1.8% active | AID 652104; also: % of control where 0% means no effect; nearly all actives have a fitted effect of over 50% in size
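Galactose-induced TDP-43 yeast, OD600=0.02, compound pinned; 24 hr, 30 deg C; BacTiter-Glo luminescence for growth. Inhibitors of TDP-43 toxicity read as activators.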
aSyn rescue: rescues yeast growth from alpha-synuclein toxicity; Yeast expressing alpha-synuclein, growth rescue, BacTiter-Glo, 24 h; Potency, µM (top dose mostly 46.1 µM), for the others: at the top dose growth rescue (activation), actives largely listed as activators; 370,000 tested, 0.14% active; AID 652106; also: % of control where 0% means no effect; nearly all actives have a fitted effect of over 65% in size
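Readout is rescue of growth in alpha-synuclein-expressing yeast, so inhibitors of toxicity appear as activators. Growth after 24 hr at 30 deg C in galactose medium is quantified by luminescence.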
* marks the source's active call; other numbers are inactive results; ! = not active in a repeat; [ ] = another dose, or the depositor's remark. Compounds with a hit are over-represented: about 2.1% of the library has one in this group of screens. Calls follow the shape of the dose curve; as a rule, active = well fitted curve in the direction sought with a large enough effect; inconclusive = small, poorly fitted or top-dose-only effect, or another doubt; inactive = no such curve, though single readings can be large; an effect the other way counts as inactive or inconclusive. Potency is read from the fitted curve at half-maximal effect.

`COc1nc(=O)n(C2C=CC(=O)O2)cc1F` (stereo unspecified) gave Abeta yeast res inactive, FUS yeast rescue inactive, TDP-43 yeast inh 0% and aSyn rescue 11%.
Screening CCC(=O)N1CCc2cc(CNS(=O)(=O)c3ccc(C(C)C)cc3)ccc21 returned Abeta yeast res inactive, FUS yeast rescue inactive and TDP-43 yeast inh 20µM*.
`c1ccc(-n2cnc3cc(NCc4ccncc4)ccc32)cc1` gave Abeta yeast res inactive, FUS yeast rescue inactive, TDP-43 yeast inh 26% and aSyn rescue 1%.
Screening Cc1ccc(CNC(=O)C(C(=O)NCc2ccc(C)o2)c2ncc(C(F)(F)F)cc2Cl)o1 returned Abeta yeast res inactive, FUS yeast rescue inactive, TDP-43 yeast inh -10%[0.397 µM] and aSyn rescue 5%.
For COc1ccc(NC(=O)c2ccc(Cn3cc(Cl)cn3)cc2)cc1 the results were Abeta yeast res inactive, FUS yeast rescue inactive, TDP-43 yeast inh -14%[0.397 µM] and aSyn rescue -5%.
`CCOC(=O)CSC1=NC(=O)/C(=C\c2ccc(OC(C)=O)cc2)S1` gave Abeta yeast res inactive, FUS yeast rescue inactive, TDP-43 yeast inh -22% and aSyn rescue -9%.
COc1ccc2nc(N3CCN(C(=O)c4ccco4)CC3)sc2c1 was read as Abeta yeast res inactive, FUS yeast rescue inactive and TDP-43 yeast inh 20µM*.
For COc1ccc(/C=C/C(=O)OCC(=O)Nc2ncc(Cl)cc2Cl)cc1 the results were Abeta yeast res inactive, TDP-43 yeast inh -18% and aSyn rescue -11%.
`CC(=O)OC1C=CN(C(C)=O)C(SC(C)(C)C)C1(C)O` (stereo unspecified) gave Abeta yeast res inactive, FUS yeast rescue inactive, TDP-43 yeast inh 5% and aSyn rescue 12%.
`N/C(=N\OC(=O)/C=C/c1ccc(Br)cc1)c1ccccn1` gave Abeta yeast res inactive, FUS yeast rescue inactive, TDP-43 yeast inh 18µM* and aSyn rescue 1%.
`Fc1ccc(CSc2nnc(-c3cccnc3)o2)cc1` gave Abeta yeast res inactive, FUS yeast rescue inactive, TDP-43 yeast inh inconclusive and aSyn rescue 2%.
For Clc1ccc(CSc2nnc(-c3ccncc3)o2)cc1 the results were Abeta yeast res inactive, FUS yeast rescue inactive and TDP-43 yeast inh 6.3µM*.
Screening CCn1cc(C(=O)N2CCN(c3cccc(C(F)(F)F)c3)CC2)c2cc(OC)c(OC)cc2c1=O returned Abeta yeast res inactive, FUS yeast rescue inconclusive and TDP-43 yeast inh 10%.
Screening COc1ccc(-c2noc(CSc3nnc(Cc4ccccc4)n3-c3cccc(C)c3)n2)cc1 returned Abeta yeast res inactive, FUS yeast rescue inconclusive and TDP-43 yeast inh 3%.
Screening O=C(c1cc(-c2ccccc2O)on1)N1CCc2ccccc2C1 returned Abeta yeast res inactive, FUS yeast rescue inactive, TDP-43 yeast inh 20% and aSyn rescue 1%.
Screening COC(=O)[C@]12C[C@H](CC(=O)NCc3cccc4ccccc34)C(=O)N(Cc3ccc4c(c3)OCO4)C1=C[C@H](C(C)C)O[C@@H]2C1CC1 returned FUS yeast rescue 13µM*.
For Nc1c(-c2ccccc2)c(CSc2nc3ccccc3[nH]2)nn1-c1cccc(C(=O)O)c1 the results were Abeta yeast res inactive, FUS yeast rescue inactive, TDP-43 yeast inh -11% and aSyn rescue -4%.
O=C(Nc1ccc(Cl)c(C(F)(F)F)c1)C1Cc2c(-c3ccccc3)ccnc2O1 (stereo unspecified) was read as Abeta yeast res inactive, FUS yeast rescue inactive, TDP-43 yeast inh 32µM* and aSyn rescue inconclusive.
For Cc1cccc(OCCC(=O)NO)c1 the results were aSyn rescue 17%.
For CC(Oc1ccc(Br)cc1)c1nc2c3ccccc3nc(=S)n2[nH]1 (stereo unspecified) the results were Abeta yeast res inconclusive, FUS yeast rescue 35µM*, TDP-43 yeast inh -9% and aSyn rescue 17%.
Screening CCOc1cccc(CN2CCCC(N3CCc4ccccc4C3)C2)c1O (stereo unspecified) returned Abeta yeast res inactive, FUS yeast rescue inactive, TDP-43 yeast inh -7% and aSyn rescue -2%.
Screening Cc1ccccc1C(=O)Nc1ccc2nc(Nc3cccc(C(F)(F)F)c3)cc(C)c2c1 returned Abeta yeast res inactive, FUS yeast rescue inactive and TDP-43 yeast inh 18µM*.
CC(C)(C)S(=O)(=O)c1cnc2c(-c3ccsc3)cnn2c1N was read as Abeta yeast res inactive, FUS yeast rescue inactive, TDP-43 yeast inh 21% and aSyn rescue 0%.
For O=C1C=C(c2ccc3ncccc3c2)C[C@@H](c2ccc(Cl)cc2)C1 the results were Abeta yeast res inactive, FUS yeast rescue inconclusive, TDP-43 yeast inh 16µM* and aSyn rescue 17%.
`COc1ccccc1C(=O)N1CCN(C(=O)c2oc3c(C)c(C)ccc3c2C)CC1` gave Abeta yeast res inactive, FUS yeast rescue inactive, TDP-43 yeast inh 32µM* and aSyn rescue 1%.
O=C(NC1CC1)C1=C[C@@H](c2csc3ccccc23)C[C@@H](OCc2ccc(CO)cc2)O1 was read as Abeta yeast res inactive, FUS yeast rescue inconclusive, TDP-43 yeast inh 14µM* and aSyn rescue 29%.
Screening COc1ccc(NC(=O)CSc2c3c(nc4cc(Cl)ccc24)CCCC3)cc1OC returned Abeta yeast res inactive, TDP-43 yeast inh 13% and aSyn rescue 9%.
CCCn1nc(C(=O)NC2CC2)c2ccccc2c1=O was read as Abeta yeast res inactive, FUS yeast rescue inactive, TDP-43 yeast inh 9% and aSyn rescue 0%.
C(=N/Nc1nc(-c2ccccc2)cc(-c2ccccc2)n1)/c1cccnc1 was read as Abeta yeast res inactive, TDP-43 yeast inh 14µM* and aSyn rescue 8%.
CN(C)c1ccnc2sc(C(N)=O)c(N)c12 was read as Abeta yeast res inactive, FUS yeast rescue inactive, TDP-43 yeast inh 2% and aSyn rescue 22%.
Screening O=C1COc2ccccc2N1Cc1ccc(Cl)cc1 returned Abeta yeast res inactive, FUS yeast rescue inactive, TDP-43 yeast inh 20µM* and aSyn rescue 26%.
Screening CCn1c(-c2cccc(Br)c2)n[nH]c1=S returned Abeta yeast res inactive, FUS yeast rescue inactive, TDP-43 yeast inh 20µM* and aSyn rescue 0%.
Screening COc1ccc(Br)cc1CNC(=O)CCC(=O)N1CCSc2ccccc21 returned Abeta yeast res inactive, FUS yeast rescue inconclusive, TDP-43 yeast inh 22µM*! and aSyn rescue -1%.
For O=C(NCC1CCCO1)c1ccc2c(=O)n(Cc3cccc(Br)c3)c(=S)[nH]c2c1 (stereo unspecified) the results were Abeta yeast res inactive, FUS yeast rescue inactive, TDP-43 yeast inh -14% and aSyn rescue 0%.
